CYP2C9 inhib – blocks human cytochrome P450 2C9; P11712; CYP2C9 Supersomes, luciferin-H conversion, luminescence; inhibition, % at 5 µM; 96,000 compounds, 20% hits;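 active = blocking of liver enzyme CYP2C9 beyond about 50% at 5 µM, limit read from the data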
CYP2C19 activ – cytochrome P450 2C19 (human) activation; AID 1025; activation factor at 5 µM; P33261; recombinant CYP2C19, luciferin-H EGE luminescence; active compounds read high; 0 = fully inhibited enzyme, 1 = untreated enzyme; 96,000 tested, under 10 active;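 active = activation factor of at least 2 at 5 µM in the primary screen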;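 also: 0 = wells with 2.5 mM tranylcypromine and 1 = vehicle-only wells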
Cav3 T inh – blocks human Cav3.2 T-type calcium channel; 100,000 compounds, 4% hits; Cav3.2-expressing cells, Fluo-4 calcium fluorescence FDSS; active compounds read low; O95180; B-score at 10 µM;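 active = single-dose well whose peak fluorescence ratio is a statistical outlier from its plate by either plate-standardised score or position-corrected B-score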
CYP2C19 inhib – inhibitors of human CYP2C19; P33261; CYP2C19 Supersomes, luciferin-H EGE luminescence, 30 min; inhibition, % at 5 µM; 96,000 compounds, 21% hits;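 active = CYP2C19 inhibition above a set limit at 5 µM in the primary screen, cut at about 50% in these data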;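 also: plate controls were negative control wells for no effect and 2.5 mM tranylcypromine positive control for full effect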
CYP2C9 activ – activators of human CYP2C9 | 96,000 compounds, 1.4% hits | activation factor at 5 µM | recombinant CYP2C9, luciferin-H conversion, luminescence; active compounds read high; factor 1 = untreated enzyme, 0 = blocked;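 active = activation factor of 2 or more for CYP2C9 at a 5 µM dose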;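 also: 0 = sulfaphenazole-blocked wells and 1 = vehicle-only wells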
* marks the source's active call; other numbers are inactive results; nt = not tested or not shown. This is a sample that favours compounds with a hit; in the whole collection about 27% have one here.

SMILES	CYP2C9 inhib	CYP2C19 activ	Cav3 T inh	CYP2C19 inhib	CYP2C9 activ
Cn1c(C(=O)NCc2ccc3c(c2)OCO3)cc2sccc21	75*	0.2	-2.3	80*	0.3
COC(=O)c1c(NC(=O)CSc2nnc(-c3ccco3)n2Cc2ccccc2)sc(C)c1C	62*	0.8	-4.5*	18	0.4
Cc1nc(C)c(C(=O)C2=C(O)C(=O)N(CCCn3ccnc3)C2c2ccc(Cl)cc2)s1 (stereo not given)	59*	0.8	0.37	24	0.4
O=C1NN(c2ccc(Cl)c(Cl)c2)C(=O)/C1=C/c1cccc(OC(=O)c2cccs2)c1	48	0.9	-0.58	6	0.5
CC(C)(C)OC(=O)NNC1CC(=O)N(c2ccccc2F)C1=O (stereo not given)	5	0.9	0.17	7	1
Cc1nc(C)c(C(=O)NCc2ccccc2Cl)o1	-5	1	0.68	1	1
C/C(N)=C(/C#N)C(=O)COC(=O)C1CCC(C(C)(C)C)CC1 (stereo not given)	84*	0.1	-2.2	90*	0.2
O=C(Cn1nc(Cc2ccncc2)c2ccccc2c1=O)N1CCN(C(=O)c2ccco2)CC1	64*	0.7	0.57	34	0.4
COc1cccc(NC(=O)C2CCN(Cc3cnn(-c4ccccc4)c3-n3cccc3)CC2)c1	67*	0.8	-10*	18	0.3
Clc1cccc(-c2nn3c(-c4ccncc4)nnc3s2)c1	-6	0.5	nt	55*	1.1
COc1cc(CN2CCN(c3ccccc3F)CC2)cc(OC)c1O	14	0.2	0.53	80*	0.9
CCCC(=O)NC(C)c1nc2ccccc2n1C(C)C (stereo not given)	6	0.9	0.039	9	0.9
Cc1c(C#N)c(N=CN(C)C)c(C(=O)c2ccccc2)n1-c1ccc(Br)cc1	61*	0.3	-0.29	73*	0.4
COc1ccc(CNC(=O)c2cccc(N3CCCC3=O)c2)cc1	71*	0.3	0.75	72*	0.3
O=C(CSc1nncc2ccccc12)N1CCOCC1	-9	0.8	0.5	15	1.1
Cc1cc(N)ccc1N1CCCC1	-2	0.9	0.79	14	1
Cc1oc(C(C)(C)C)cc1C(=O)N1CCCC1C(=O)O (stereo not given)	nt	nt	0.22	nt	nt
CC1CCN(C(C(=O)Nc2ccc3c(c2)OCO3)c2ccccc2)CC1 (stereo not given)	84*	0.3	nt	73*	0.2
COc1ccc(OCc2cccc(C(=O)Nn3cc([N+](=O)[O-])cn3)c2)cc1	nt	nt	-2.9	nt	nt
CCCCn1c(SCc2cc(=O)[nH]c3ccccc23)nc2c1c(=O)n(C)c(=O)n2C	16	0.9	1	14	0.8
COC(=O)C1=C(C)N(C)C(C)=C(C(=O)OC)C1c1ccccc1C	96*	0	-1.1	98*	0
COc1ccc(C(=O)NCc2ccccc2)cc1S(=O)(=O)N1CCCc2ccccc21	55*	0.7	-5.3*	26	0.5
COc1cccc(NC(=O)c2cccnc2)c1	0	0.9	0.15	7	1
COc1cccc(-c2nnc3n2N=C(c2cc(OC)ccc2OC)CS3)c1	57*	0.3	-1.8	72*	0.4
c1ccc(-c2noc(-c3cccnc3)n2)nc1	3	0.7	-0.12	25	1
SMILES	CYP2C9 inhib	CYP2C19 activ	Cav3 T inh	CYP2C19 inhib	CYP2C9 activ
NC(=O)SCC(=O)Nc1cccc(Cl)c1	18	0.6	-5.4*	43	0.8
CCOC(=O)c1ccc2c(c1)nc(SC/C(O)=C(\C#N)c1nc3ccccc3[nH]1)n2CC	14	0.8	-0.13	17	0.9
O=C(Cc1cccs1)Nc1nncs1	-7	1.1	0.13	-11	1.1
CCOc1ccccc1NC(=O)CN(c1ccc(C)cc1)S(=O)(=O)c1c(C)n[nH]c1C	95*	0.3	-0.4	73*	0.1
C/C(N)=C(\C#N)C(=O)NCc1ccccn1	14	1	-0.41	3	0.9
O=C(COc1ccccc1Br)NCc1ccccn1	37	0.3	0.5	65*	0.6
Cc1nc2ncnn2c(C)c1CCC(=O)Nc1ccc(S(=O)(=O)N2CCCCCC2)cc1	69*	0.7	-0.7	27	0.3
COC(=O)c1onc(C(=O)c2ccccc2)c1C(=O)OC	51*	0.4	-0.0027	62*	0.5
CCOC(=O)c1ccc(NC(=O)NC2CC3CCC(C2)N3Cc2nnnn2Cc2ccco2)cc1 (stereo not given)	37	0.7	-6.1*	31	0.6

Compound activity as filed in PubChem.
